# Hits are enriched below; roughly 9.2% of the tested compounds scored in any of these assays.
# KDM4E inh: qHTS Assay for Inhibitors of Human Jumonji Domain Containing 2E (JMJD2E) | Lysine-specific demethylase 4E (Homo sapiens), B2RXH2 | JMJD2E catalytic domain, FDH-coupled NADH fluorescence (FDH is formaldehyde dehydrogenase) | Potency, µM (top dose mostly 57.1 µM), inactives show at the top dose activity change, negative = inhibition, actives largely listed as inhibitors | hit rate 1.6% among 230,000;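 further: 0% = wells with enzyme and -100% = buffer wells without enzyme; nearly all actives have a fitted effect of over 50% in size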
# Target sequence (B2RXH2 1-337 limits assumed): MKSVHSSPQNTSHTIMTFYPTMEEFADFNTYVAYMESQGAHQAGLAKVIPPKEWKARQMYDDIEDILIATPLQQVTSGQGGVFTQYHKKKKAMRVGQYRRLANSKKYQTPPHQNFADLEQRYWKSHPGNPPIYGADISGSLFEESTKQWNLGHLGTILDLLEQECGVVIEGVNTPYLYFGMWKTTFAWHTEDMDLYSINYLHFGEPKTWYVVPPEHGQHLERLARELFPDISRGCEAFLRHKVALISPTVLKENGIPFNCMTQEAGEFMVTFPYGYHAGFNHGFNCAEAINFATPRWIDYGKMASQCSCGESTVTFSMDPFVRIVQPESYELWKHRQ
# ALDH1A1 inh: qHTS Assay for Inhibitors of Aldehyde Dehydrogenase 1 (ALDH1A1); Aldehyde dehydrogenase 1A1 (Homo sapiens), P00352; Purified ALDH1A1, NADH fluorescence, propionaldehyde substrate; Potency, µM (doses to about 75.3 µM), inactives show top-dose activity, negative = inhibition, usual class: inhibitors; hit rate 7.3% among 220,000; AID 1030, 2008;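 further: plate controls were no enzyme wells and a reference inhibitor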
# HPGD block: qHTS Assay for Inhibitors of HPGD (15-Hydroxyprostaglandin Dehydrogenase) | AID 894, 2007 | purified HPGD, NADH fluorescence kinetic, PGE2 substrate | 15-hydroxyprostaglandin dehydrogenase [NAD(+)] (Homo sapiens), P15428 | Potency, µM, without a hit: at the top dose activity change, negative = inhibition, actives largely listed as inhibitors | hit rate 4.3% among 150,000; further: on the % scale 0 is the no-effect control and ±100 the full control effect
# Target sequence (P15428 whole entry, looked up): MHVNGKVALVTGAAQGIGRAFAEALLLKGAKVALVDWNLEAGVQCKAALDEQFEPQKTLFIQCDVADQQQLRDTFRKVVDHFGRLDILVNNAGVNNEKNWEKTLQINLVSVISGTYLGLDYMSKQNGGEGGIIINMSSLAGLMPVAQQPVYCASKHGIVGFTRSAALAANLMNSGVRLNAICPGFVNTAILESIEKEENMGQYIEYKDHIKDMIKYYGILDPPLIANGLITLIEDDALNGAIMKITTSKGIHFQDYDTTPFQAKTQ
#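 20 nM HPGD preincubated 15 min at room temperature with compound in 50 mM Tris-HCl pH 8, 0.01% Tween 20. Started with 1 mM NAD+ and 30 uM prostaglandin E2; NADH fluorescence (360/450 nm) read 5 times over 30-s intervals, last minus first.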
# LMNA splice mod: qHTS Assay for Modulators of Lamin A Splicing; HeLa LMNA splicing GFP/RFP minigene ratio, 48 h; AID 1487, 2009; hit rate 0.01% among 200,000; Potency, µM (top dose mostly 46.1 µM), for the others: at the highest dose ratio change, negative = inhibition, most hits filed as inhibitors; active means well fitted inhibition curve with a large enough effect in the signal ratio, with a control signal flat, not every such curve was filed as active; inconclusive means small, poorly fitted or top-dose-only effect, or effect the other way, or a change in a side signal; the % refers to the signal ratio; further: on the % scale 0 is the no-effect control and ±100 the full control effect
#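 S3 HeLa stable clones carrying a lamin A-EGFP splicing minigene plus DsRed2 were seeded at 600 cells/well in Opti-MEM with 2% FBS, pin-dosed and incubated 48 h at 37°C. Acumen cytometry (488 nm) gave the GFP/RFP total-intensity ratio.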
# HTT aggregate: qHTS Multiplex Assay to Identify Dual Action Probes in a Cell Model of Huntington: Aggregate Formation (GFP). Potency, µM (top dose mostly 46.1 µM), for inactives: at the top dose activity change, negative = inhibition, actives largely listed as inhibitors. hit rate 1.1% among 220,000. PC12 HttQ103-GFP aggregates, Acumen cytometry, 40 h; active means well fitted curve in the direction sought with a large enough effect; inconclusive means small, poorly fitted or top-dose-only effect, or another doubt; inactive means no such curve, though single readings can be large; an effect the other way counts as inactive or inconclusive; further: on the % scale 0 is the no-effect control and ±100 the full control effect; nearly all actives have a fitted effect of over 60% in size
#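 Aggregates are detected as GFP objects 1–25 µm with signal 6 STDEV over background in lysates of induced PC12 cells. These carry Huntingtin exon 1 with 103 glutamines fused to GFP under an ecdysone promoter; compounds titrated.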
# HTT cytoprotect: qHTS Multiplex Assay to Identify Dual Action Probes in a Cell Model of Huntington: Cytoprotection (ATP); PC12 HTT-Q103 induced, cytoprotection, ATP luminescence, 40 h; Potency, µM (top dose mostly 56.4 µM), without a hit: cytoprotection (ATP increase), actives largely listed as activators; hit rate 0.14% among 230,000; active means well fitted curve in the direction sought with a large enough effect; inconclusive means small, poorly fitted or top-dose-only effect, or another doubt; inactive means no such curve, though single readings can be large; an effect the other way counts as inactive or inconclusive; further: % of control where 0% means no effect; nearly all actives have a fitted effect of over 45% in size
#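 PC12 cells with ecdysone-inducible HTT exon 1 Q103-GFP, induced with 100 nM tebufenozide and co-treated with library compounds in a dose series (1536-well, 1500 cells/well). Cytoprotection read as ATP content by ATPlite luminescence.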
# An asterisk follows results filed as active; u = inconclusive; x = no result shown; ! = repeats disagree; [ ] = another dose, or the depositor's remark. Unless noted, the call rests on the fitted dose curve; in most records, active means well fitted inhibition curve with a large enough effect (not every such curve was filed as active); inconclusive means small, poorly fitted or top-dose-only effect, or another doubt; inactive means no such curve, though single readings can be large or run the other way. Potency means the concentration at half of the fitted maximal effect.
SMILES,KDM4E inh,ALDH1A1 inh,HPGD block,LMNA splice mod,HTT aggregate,HTT cytoprotect
O=C1NC(=S)N(c2ccccc2F)C(=O)/C1=C\c1cccs1,-6%,20µM*,7.9µM*,u,u,44%[10 µM]
O=[N+]([O-])c1cccc(CN2CCN(Cc3ccc(Br)cc3)CC2)c1,25µM*,u,x,x,-22%,14%[10 µM]
COc1cccc(C(C#N)N2CCCCC2)c1O (stereo unspecified),u,8%,2.2µM*,18%,8%,2%
Cn1cnc([N+](=O)[O-])c1Sc1ccc([N+](=O)[O-])cc1,0%,7.9µM*,x,x,-1%[9.22 µM],14%
COc1c(C(C)(C)C)cc([N+](=O)[O-])c(C)c1[N+](=O)[O-],x,u,-8%,x,x,-10%
CN1C(=O)N(C)C(=O)C2(Cc3ccccc3N3CCOCC32)C1=O (stereo unspecified),10%,20µM*,-12%,-18%,6%,-7%[0.074 µM]
O=[As](O)(O)c1ccc2nc3cc([As](=O)(O)O)ccc3nc2c1,x,3%[13.5 µM],-6%,x,x,1%[10 µM]
COc1ccc(NC(=O)c2cc([N+](=O)[O-])ccc2N2CCNCC2)cc1,-11%,8.9µM*,x,-3%[46 µM],x,x
Cc1ccc(S(=O)(=O)NC(CC(=O)N2CCC3(CC2)OCCO3)c2ccco2)cc1 (stereo unspecified),5%,13µM*,-2%,-3%,-20%,-33%[10 µM]
O=C1NC(=O)C2(Cc3ccccc3N3CCCC32)C(=O)N1c1cccc(Cl)c1 (stereo unspecified),-19%,u,-7%,0%,-3%,-2%
CC(C)[C@@]1(NC(=O)[C@H]2CC3c4cccc5[nH]cc(c45)C[C@H]3N(C)C2)O[C@@]2(O)C3CCCN3C(=O)[C@@H](Cc3ccccc3)N2C1=O (stereo partly specified),x,-2%,x,u,-9%,-44%
C=CCN1C[C@H](C)N([C@H](c2ccc(C(=O)N(CC)CC)cc2)c2cccc(O)c2)C[C@H]1C,8%,4%,11µM*,x,x,-22%
CC(C)N1CC=C(c2c[nH]c3ccccc23)CC1,u,-12%,-12%,u,u,-43%
CC(=O)CCc1ccccc1,x,25µM*,-11%,x,x,8%
COc1ccc(N2C(=O)NC(=O)/C(=C\c3ccccc3[N+](=O)[O-])C2=O)cc1,u,19µM*,x,14%[46 µM],-2%[9.22 µM],-4%[10 µM]
C/C(CC(c1ccccc1)c1c(O)c2ccccc2oc1=O)=N\NC(N)=S (stereo unspecified),6%,u,u,u,u,x
CN(C)c1ccc(N)cc1,x,14µM*,-7%,x,x,-153%
O=[N+]([O-])C(Br)(CO)CO,x,x,x,u,6%,9%
Cc1ccccc1-n1c(O)c(C=Nc2ccc(N(C)C)cc2)c(=O)[nH]c1=O,-30%,-13%,-5%,u,u,-8%
O=c1[nH]c(=S)n(CCC2=CCCCC2)c(O)c1/C=N/N1CCOCC1,4%,x,x,x,6%[9.22 µM],-3%[10 µM]
Cc1c(C=O)c2ccccc2n1Cc1cccc(F)c1,-4%,-12%,-11%,-2%,0%,-7%[0.074 µM]
Cc1cc2c(C(C)C)c(O)c(O)c(C=O)c2c(O)c1-c1c(C)cc2c(C(C)C)c(O)c(O)c(C=O)c2c1O,7.1µM*,-8%,8.9µM*!,u,u,12%[1.9 µM]
CCS(=O)(=O)N1N=C(c2cccc(NS(C)(=O)=O)c2)CC1c1ccccc1 (stereo unspecified),u,13µM*,x,u,-6%,7%
N#C/C(N)=C(/N)C#N,x,-2%,-11%,x,x,-6%
CC1CC(C)C(=O)[C@H](C(O)CC2CC(=O)NC(=O)C2)C1 (stereo partly specified),3%,4%,-2%,x,x,x
SMILES,KDM4E inh,ALDH1A1 inh,HPGD block,LMNA splice mod,HTT aggregate,HTT cytoprotect
O=C1C(Cl)=C(Cl)C(=O)C(Cl)=C1Cl,u,0.4µM*,0.89µM*,x,x,-301%
CCC1CN2CCC1CC2C(O)c1ccnc2ccccc12 (stereo unspecified),4%,4%,3%,x,x,19%[1.9 µM]
Cc1cc(OC(=O)CCNC(=O)OC(C)(C)C)c2c3c(c(=O)oc2c1)CCC3,-10%,1.8µM*,u,u,-1%[9.22 µM],-22%[0.074 µM]
O=c1c2ccccc2nc(/C=C/c2cccnc2)n1Cc1ccccc1,7.9µM*,5µM*,x,x,3%[9.22 µM],15%[10 µM]
CC(C)CC(=O)C[C@H](O)C(Cl)(Cl)Cl,x,8%[13.5 µM],-12%,x,x,-16%[10 µM]
CN1C(=O)C(=Cc2ccc(N3CCOCC3)o2)C(=O)N(C)C1=O,-5%,6%,16µM*,2%,9%,x
O=C(Cl)OCc1ccccc1,x,u,-7%,x,x,-1%
CCN(CC)c1ccc(/C=C2\C(=O)NC(=O)N(Cc3ccco3)C2=O)cc1,-10%,0.5µM*,16µM*,-6%,-11%,1%[10 µM]
CCCN1[C@H](C(=O)OC)C[C@@H]2CC[C@@H](O)C[C@@H]21,-19%,0%,-8%,x,x,3%
Cc1cccc(N=Cc2c(O)n(-c3ccccc3C)c(=O)[nH]c2=O)c1,4%,25µM*,u,0%,17%,-2%[10 µM]
N[C@H](Cc1ccccc1)c1nn[nH]n1,x,-9%[13.5 µM],0%,x,x,-2%[10 µM]
Cc1ccc(C(=O)n2c(N)nc3ccccc32)cc1,35µM*,7%,x,x,1%[9.22 µM],-92%[10 µM]
CCN1C(=O)C(=Cc2ccc(C)s2)C(=O)N(CC)C1=S,-5%,7.1µM*,8.9µM*,u,-10%,x
CCC(C)C(=O)OC1C(O)C2C(CN3CC(C)CCC3[C@]2(C)O)C2C[C@]34O[C@@]5(O)C(OC(=O)C(C)(O)CC)CCC3(C)C5C(OC(C)=O)C(OC(C)=O)C4[C@@]21O (stereo partly specified),7%,14%,-2%,x,x,1.4µM*
